According to PubChem BioAssay (Tox21):
Several values for one entry are separate records, joined by “and”; a condition that tells them apart may be missing. Identical values can stand only once. More than one record can exist for a structure, and the calls need not agree. Activity calls are given as the source filed them. A call without a number means that no potency is given here. Unless noted, the call rests on the fitted dose curve; in most records, active means well fitted curve in the direction sought with a large enough effect in the repeat runs; inconclusive means weak or mixed curves; inactive means no such curve, though single readings can be large; an effect the other way counts as inactive or inconclusive.

How the values were obtained:
[1] = qHTS assay to identify small molecule antagonists of the glucocorticoid receptor (GR) signaling pathway - cell viability counter screen (AID 720693); further: nearly all actives have a fitted effect of over 55% in size; further: potency means the concentration at half of the fitted maximal effect
[2] = qHTS assay for identifying genotoxic compounds that show differential cytotoxicity against isogenic chicken DT40 cell lines with known DNA damage response pathways - wild type cell line (AID 743012); further: nearly all actives have a fitted effect of over 60% in size; further: potency means the concentration at half of the fitted maximal effect
Procedure, shortened: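 Quantitative HTS on parental DT40 cells: 40 h compound treatment at 37 C/5% CO2, with viability then determined by CellTiter-Glo luminescence. Values serve as the DNA repair-proficient reference for differential cytotoxicity.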

[3] = qHTS assay for identifying genotoxic compounds that show differential cytotoxicity against isogenic chicken DT40 cell lines with known DNA damage response pathways - Rev3 mutant cell line (AID 743014); further: nearly all actives have a fitted effect of over 55% in size; further: potency means the concentration at half of the fitted maximal effect
[4] = qHTS assay for identifying genotoxic compounds that show differential cytotoxicity against isogenic chicken DT40 cell lines with known DNA damage response pathways - Rad54/Ku70 mutant cell line (AID 743015); further: nearly all actives have a fitted effect of over 60% in size; further: potency means the concentration at half of the fitted maximal effect
[5] = qHTS assay to identify small molecule antagonists of the androgen receptor (AR) signaling pathway - cell viability counter screen (AID 743033; further: nearly all actives have a fitted effect of over 45% in size; further: potency means the concentration at half of the fitted maximal effect)
[6] = qHTS assay to identify small molecule antagonists of the androgen receptor (AR) signaling pathway using the MDA cell line - cell viability counter screen (AID 743041; further: nearly all actives have a fitted effect of over 45% in size; further: potency means the concentration at half of the fitted maximal effect)
Procedure, shortened: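 Cells were plated at 3,000 per well and left 5 h. Compounds in DMSO were then pinned in, followed by R1881. After 16 h at 37C, CellTiter-Fluor fluorescence gave viability.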

[7] = qHTS assay to identify small molecule antagonists of the thyroid receptor (TR) signaling pathway - cell viability counter screen (AID 743064); further: nearly all actives have a fitted effect of over 50% in size; further: potency means the concentration at half of the fitted maximal effect
Procedure, shortened: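 GH3.TRE-Luc rat pituitary cells dosed after 4 hr plating, co-stimulated with T3 at 1 nM final, incubated 23.5 h at 37 C. Viability measured in the same wells by CellTiter-Fluor fluorescence after 30 min further at 37 C.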

[8] = qHTS assay to identify small molecule antagonists of the thyroid receptor (TR) signaling pathway (AID 743065); further: nearly all actives have a fitted effect of over 55% in size; further: potency means the concentration at half of the fitted maximal effect
Procedure, shortened: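 Antagonism measured as loss of luciferase signal in GH3 cells stably carrying a TRE-luciferase reporter, co-treated with compound and T3 (1 nM final) for 23.5 h at 37 C. Viability was read in the same well by CellTiter-Fluor.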

[9] = system: thyroid hormone receptor (rat, GH3 cells); test: qHTS assay to identify small molecule agonists of the thyroid receptor (TR) signaling pathway (AID 743066; calls by dose curve)
[10] = biological target: Estrogen receptor (Homo sapiens) (UniProt P03372); test: qHTS assay to identify small molecule antagonists of the estrogen receptor alpha (ER-alpha) signaling pathway (AID 743069; active means well fitted curve in the direction sought with a large enough effect in the signal ratio in the repeat runs, not every such curve was filed as active; inconclusive means weak or mixed curves, or effect the other way; inactive means no such curve, though single readings can be large or run the other way; the % refers to the signal ratio)
Sequence of Estrogen receptor (Homo sapiens) (P03372 whole entry, looked up): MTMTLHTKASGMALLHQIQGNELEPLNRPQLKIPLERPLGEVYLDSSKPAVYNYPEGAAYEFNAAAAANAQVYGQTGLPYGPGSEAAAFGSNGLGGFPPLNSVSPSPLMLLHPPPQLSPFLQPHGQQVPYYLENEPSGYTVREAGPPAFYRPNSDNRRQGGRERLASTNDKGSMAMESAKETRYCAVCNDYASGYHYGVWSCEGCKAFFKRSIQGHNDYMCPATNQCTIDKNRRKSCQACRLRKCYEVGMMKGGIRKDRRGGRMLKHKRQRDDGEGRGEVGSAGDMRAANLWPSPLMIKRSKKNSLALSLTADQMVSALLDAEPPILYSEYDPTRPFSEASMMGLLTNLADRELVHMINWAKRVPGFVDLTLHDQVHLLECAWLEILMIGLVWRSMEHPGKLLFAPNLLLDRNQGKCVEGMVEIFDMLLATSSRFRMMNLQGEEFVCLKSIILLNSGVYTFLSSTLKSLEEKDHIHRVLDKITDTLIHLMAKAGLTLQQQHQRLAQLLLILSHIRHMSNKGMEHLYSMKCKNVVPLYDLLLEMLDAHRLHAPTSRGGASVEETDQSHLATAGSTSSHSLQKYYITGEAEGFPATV
Procedure, shortened: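 ER-alpha-UAS-bla GripTite HEK293 line; 2% charcoal-stripped FBS overnight; plated, 4 hr 37C/5% CO2; cpd in DMSO + 17beta-estradiol, 18 hr 37C; LiveBLAzer B/G FRET substrate 2 hr RT; fluorescence intensity.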

[11] = qHTS assay to identify small molecule antagonists of the estrogen receptor alpha (ER-alpha) signaling pathway - cell viability counter screen (AID 743074; calls by dose curve;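 further: HEK293 cells carrying ER-alpha-UAS-bla reporter stimulated with 17beta-estradiol; nearly all actives have a fitted effect of over 45% in size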; further: potency means the concentration at half of the fitted maximal effect)
[12] = biological target: Estrogen receptor (Homo sapiens) (UniProt P03372); test: qHTS assay to identify small molecule agonists of the estrogen receptor alpha (ER-alpha) signaling pathway (AID 743075; calls by dose curve;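 further: HEK293 GripTite cells with ER-alpha and UAS-driven beta-lactamase reporter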; further: potency means the concentration at half of the fitted maximal effect)
[13] = biological target: Estrogen receptor (Homo sapiens) (UniProt P03372); test: qHTS assay to identify small molecule agonists of the estrogen receptor alpha (ER-alpha) signaling pathway using the BG1 cell line (AID 743079); settings: BG1Luc4E2 cells, ERE-luciferase agonist, 22 h; activation: at 70.3 µM (top of the series) unless noted; further: nearly all actives have a fitted effect of over 20% in size; further: potency means the concentration at half of the fitted maximal effect
[14] = qHTS assay to identify small molecule antagonists of the estrogen receptor alpha (ER-alpha) signaling pathway using the BG1 cell line (AID 743080; calls by dose curve;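 further: BG1 cells stimulated with 17beta-estradiol alongside compound; nearly all actives have a fitted effect of over 25% in size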; further: potency means the concentration at half of the fitted maximal effect)
Procedure, shortened: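 Endogenous full-length ER-alpha in BG1-Luc-4E2 cells drives a stably integrated 4×ERE luciferase gene; compounds were tested against 17beta-estradiol over 21.5 h, with luminescence and multiplexed viability fluorescence recorded.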

[15] = qHTS assay to identify small molecule antagonists of the estrogen receptor alpha (ER-alpha) signaling pathway using the BG1 cell line - cell viability counter screen (AID 743081);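 further: compound given together with 17beta-estradiol as the ER stimulus; nearly all actives have a fitted effect of over 45% in size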
[16] = biological target: Aromatase (Homo sapiens) (UniProt P11511); test: qHTS assay to identify aromatase inhibitors (AID 743083); further: nearly all actives have a fitted effect of over 55% in size; further: potency means the concentration at half of the fitted maximal effect
Sequence of Aromatase (Homo sapiens) (P11511 whole entry, looked up): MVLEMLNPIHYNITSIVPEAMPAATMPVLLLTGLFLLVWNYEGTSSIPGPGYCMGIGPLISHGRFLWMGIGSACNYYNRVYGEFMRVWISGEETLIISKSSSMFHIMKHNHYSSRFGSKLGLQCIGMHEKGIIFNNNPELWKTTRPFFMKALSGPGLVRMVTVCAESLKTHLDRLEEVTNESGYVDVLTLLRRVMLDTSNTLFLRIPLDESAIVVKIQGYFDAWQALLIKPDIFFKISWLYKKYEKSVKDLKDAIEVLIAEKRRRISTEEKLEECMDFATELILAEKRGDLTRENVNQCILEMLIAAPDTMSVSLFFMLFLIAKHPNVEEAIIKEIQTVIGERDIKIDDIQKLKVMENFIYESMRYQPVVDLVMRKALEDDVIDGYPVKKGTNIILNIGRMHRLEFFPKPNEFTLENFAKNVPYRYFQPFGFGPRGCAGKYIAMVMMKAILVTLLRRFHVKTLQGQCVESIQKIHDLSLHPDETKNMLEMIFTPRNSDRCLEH

[17] = biological target: Androgen receptor (Homo sapiens) (UniProt P10275); test: qHTS assay to identify small molecule antagonists of the androgen receptor (AR) signaling pathway (AID 743035; active means well fitted inhibition curve with a large enough effect in the signal ratio in the repeat runs, not every such curve was filed as active; inconclusive means weak or mixed curves, or effect the other way; inactive means no such curve, though single readings can be large or run the other way; the % refers to the signal ratio)
Sequence of Androgen receptor (Homo sapiens) (P10275 whole entry, looked up): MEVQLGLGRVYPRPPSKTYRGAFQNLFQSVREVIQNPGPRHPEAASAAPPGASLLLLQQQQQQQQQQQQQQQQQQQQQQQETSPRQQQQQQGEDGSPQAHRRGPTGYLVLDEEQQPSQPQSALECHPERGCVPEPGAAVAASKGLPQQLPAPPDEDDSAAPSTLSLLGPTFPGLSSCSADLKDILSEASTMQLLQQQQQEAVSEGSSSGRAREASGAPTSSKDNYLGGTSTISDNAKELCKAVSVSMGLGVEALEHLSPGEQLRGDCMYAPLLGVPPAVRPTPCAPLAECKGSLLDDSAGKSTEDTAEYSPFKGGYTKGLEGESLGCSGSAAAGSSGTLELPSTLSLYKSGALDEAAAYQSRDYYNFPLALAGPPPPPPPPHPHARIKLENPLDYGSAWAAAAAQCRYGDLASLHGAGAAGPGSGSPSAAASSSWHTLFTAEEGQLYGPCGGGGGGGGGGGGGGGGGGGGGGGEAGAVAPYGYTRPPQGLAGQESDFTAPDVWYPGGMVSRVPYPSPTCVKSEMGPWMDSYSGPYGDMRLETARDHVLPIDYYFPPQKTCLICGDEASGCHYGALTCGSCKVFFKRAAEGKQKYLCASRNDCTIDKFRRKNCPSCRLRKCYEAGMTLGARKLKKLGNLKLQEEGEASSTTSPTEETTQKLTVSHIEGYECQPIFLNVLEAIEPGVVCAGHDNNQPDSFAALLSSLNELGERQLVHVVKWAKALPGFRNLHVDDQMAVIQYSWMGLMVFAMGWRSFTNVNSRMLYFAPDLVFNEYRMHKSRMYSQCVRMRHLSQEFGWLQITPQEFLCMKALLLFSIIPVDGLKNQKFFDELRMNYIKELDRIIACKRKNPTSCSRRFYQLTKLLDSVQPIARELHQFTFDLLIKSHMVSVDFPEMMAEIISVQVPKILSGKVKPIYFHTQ
Procedure, shortened: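 Cell line: GeneBLAzer AR-UAS-bla GripTite (HEK293). Stimulus: R1881 added after compound. Exposure: 16 h, 37C, 5% CO2. Readout: LiveBLAzer B/G FRET fluorescence after 2 h at room temperature.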

[18] = biological target: Androgen receptor (Homo sapiens) (UniProt P10275); test: qHTS assay to identify small molecule agonists of the androgen receptor (AR) signaling pathway (AID 743036; active means well fitted activation curve with a large enough effect in the signal ratio in the repeat runs, with a control signal flat, not every such curve was filed as active; inconclusive means weak or mixed curves, or effect the other way; inactive means no such curve, though single readings can be large or run the other way; the % refers to the signal ratio)
Procedure, shortened: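 AR-UAS-bla HEK293 cells, plated 4 h before dosing, were treated with compound for 16 h at 37C. beta-Lactamase reporter read after 2 h with LiveBLAzer B/G FRET substrate at room temperature.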

[19] = biological target: Androgen receptor (Homo sapiens) (UniProt P10275); test: qHTS assay to identify small molecule agonists of the androgen receptor (AR) signaling pathway using the MDA cell line (AID 743040; further: nearly all actives have a fitted effect of over 20% in size); settings: MDA-kb2 AR-luc cells, MMTV luciferase, 16 h; at 70.3 µM (top of the series); stronger effect = higher value
Procedure, shortened: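 Cells plated, 5 h at 37C/0% CO2; compound or DMSO pinned; 16 h at 37C; ONE-Glo added; luminescence measured after 30 min at room temperature. Reporter line: MDA-kb2 with MMTV-luciferase responsive to AR and GR.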

[20] = biological target: Androgen receptor (Homo sapiens) (UniProt P10275); test: qHTS assay to identify small molecule antagonists of the androgen receptor (AR) signaling pathway using the MDA cell line (AID 743042; further: nearly all actives have a fitted effect of over 55% in size)
Procedure, shortened: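 Antagonist mode: compounds plus R1881 agonist added to MDA-kb2 AR-luc cells, incubated 16 h at 37C. Luciferase reporter luminescence quantified, with multiplexed CellTiter-Fluor readout for cell viability.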

Compound | Potency [1] | Potency [2] | Potency [3] | Potency [4] | Potency [5] | Potency [6] | Potency [7] | Potency [8] | Potency [9] | Potency [10] | Potency [11] | Potency [12] | Potency [13] | Potency [14] | Potency [15] | Potency [16] | Potency [17] | Potency [18] | activity change [19] | Potency [20]
COc1ccc(O)c(C(C)(C)C)c1 | inactive | inactive | inactive | inactive | inactive | inactive | inactive | inactive | inactive | inactive | inactive | inactive | inactive | inactive | inactive | inactive | – | – | – | –
CCOC(=O)c1ccccc1N | inactive | inactive | inactive | inactive | inactive | inactive | inactive | inactive | inactive | – | inactive | inactive | inactive | inactive | inactive | inactive | – | – | – | –
O=C1C(Cl)=C(Cl)C(=O)c2ccccc21 | 21.9 µM (active) and 19.5 µM (active) | 2.18 µM (active) and 486 nM (active) | 972 nM (active) and 969 nM (active) | 2.18 µM (active) and 545 nM (active) | 4.91 µM (active) and 7.76 µM (active) | inactive | 30.7 µM (active) and 5.45 µM (active) | 3.07 µM (active) and 3.44 µM (active) | inactive | – | 43.8 µM (active) and 54.9 µM (active) | – | – | 30.7 µM (active) and 54.5 µM (active) | inactive | 2.18 µM (active) and 3.86 µM (active) | – | – | – | –
CC(C)Nc1nc(Cl)nc(NC(C)C)n1 | inactive | inactive | inactive | inactive | inactive | inactive | inactive | inactive | inactive | – | inactive | inactive | inactive | inactive | inactive | inactive | – | – | – | –
CC(C)Nc1ccc(Nc2ccccc2)cc1 | inactive | 5.96 µM (active) and 17.2 µM (active) and 12.2 µM (active) | 10.6 µM (active) and 12.1 µM (active) and 13.7 µM (active) | 8.41 µM (active) and 15.3 µM (active) and 10.9 µM (active) | 21.8 µM (active) and 49 µM (active) | 68.3 µM (active) and 61.1 µM (active) | 13.3 µM (active) and 30.6 µM (active) | 11.9 µM (active) and 30.5 µM (active) and 17.2 µM (active) | inactive | – | 48.8 µM (active) and 43.6 µM (active) | inactive | – | – | inactive | 13.3 µM (active) and 27.2 µM (active) | – | – | – | –
ClC(Cl)=C(Cl)C(Cl)=C(Cl)Cl | inactive | inactive | inactive | inactive | inactive | inactive | inactive | inactive | inactive | inactive | inactive | inactive | inactive | inactive | inactive | inactive | – | – | – | –
CCCCCCCCCCCCCl | inactive | inactive | inactive | inactive | inactive | inactive | inactive | inactive | inactive | – | inactive | 54.2 µM [activator] (active) and inactive | 30.2 µM (active) and inactive | inactive | inactive | inactive | – | – | – | –
Clc1cccc(C(Cl)(Cl)Cl)n1 | inactive | inactive | inactive | inactive | inactive | inactive | inactive | inactive | inactive | – | inactive | inactive | inactive | inactive | inactive | inactive | inactive | inactive | 0.42% (inactive) and 1.19% (inactive) | inactive
COC(=O)Nc1nc2ccccc2[nH]1 | inactive | 9.69 µM (active) and 8.63 µM (active) | 6.11 µM (active) and 6.86 µM (active) | 6.86 µM (active) and 7.7 µM (active) | inactive | inactive | 12.2 µM (active) | 5.45 µM (active) and 7.7 µM (active) | inactive | – | inactive | – | – | – | inactive | inactive | – | – | 0.968% (inactive) and 4.32% (inactive) | inactive
O=C(O)CF | inactive | inactive | inactive | inactive | inactive | inactive | inactive | inactive | inactive | – | inactive | inactive | inactive | inactive | inactive | inactive | – | – | – | –
ClC(Cl)(Cl)c1ccccc1 | inactive | inactive | inactive | inactive | inactive | inactive | inactive | inactive | inactive | inactive | inactive | inactive | inactive | inactive | inactive | inactive | – | – | – | –
OCCOCCO | inactive | inactive | inactive | inactive | inactive | inactive | inactive | inactive | inactive | inactive | – | inactive | inactive | inactive | inactive | inactive | – | – | – | –
O=NN(c1ccccc1)c1ccccc1 | inactive | inactive | inactive | inactive | inactive | inactive | inactive | inactive | inactive | inactive | inactive | 53.7 µM [inconclusive] (active) and inactive | 47.4 µM (active) | inactive | inactive | inactive | – | – | – | –
